# Screening data: PubChem BioAssay, several laboratories
# The list is not random: actives were taken first. Their share in the collection is about 4.2%.
# CHOP inh: inhibitors of CHOP promoter induction, primary screen, cell-based, unfolded protein response, luciferase reporter | CHO-K1 CHOP-promoter luciferase, tunicamycin-induced, 15-18 h | AID 2732, 2010 | inhibition, % at 10 µM | 220,000 compounds, 3.8% hits;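 active means compounds that reduced the stress-induced luciferase reporter signal by more than about 70% of percent inhibition, limit read from the data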;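 further: 0% = tunicamycin plus vehicle and 100% = wells without tunicamycin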
# S1P4 antag: S1P4 receptor antagonists, primary screen, cell-based | Sphingosine 1-phosphate receptor 4 (Homo sapiens), O95977 | S1P4-expressing cells, antagonist mode, reporter read-out | inhibition, % at 4.98 µM | 220,000 compounds, 0.26% hits; in the data active means inhibition above about 29%;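 further: 0% = wells stimulated with agonist and 100% = vehicle wells without agonist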
# S1P4 ag: S1P4 receptor agonists, primary screen, cell-based; Sphingosine 1-phosphate receptor 4 (Homo sapiens), O95977; S1P4-expressing cell line, agonist reporter assay; activation, % at 4.98 µM; 220,000 compounds, 0.35% hits; in the data active means activation above about 11%;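 further: 0% = DMSO vehicle and 100% = reference agonist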
# Hsp70 act: Hsp70 transcriptional activators, primary screen, cell-based, HeLa, Hsp70 promoter luciferase, luminescence, 10 µM; AID 1203, 2008; 200,000 compounds, 0.04% hits; activation, % at 10 µM; HeLa Hsp70 promoter luciferase reporter; scaled: vehicle 0, proteasome-inhibitor control 100%;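 active means activation above the mean across all tested compounds plus 3 SD, cutoff set per campaign, cut at about 5.5% in these data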;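 further: 100% = MG132 at 30 µM as the positive control and 0% = DMSO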
# S1P4 antag conf: S1P4 receptor antagonists, human, confirmation, cell-based. shares compounds with S1P4 antag. 520 compounds, 71% hits. S1P4-expressing cell line, antagonist mode, reporter read-out. inhibition, % at 4.98 µM; in the data active means inhibition above about 30%
# S1P1 antag: S1P1 receptor antagonists, human, counter-screen for S1P4 antagonist project, cell-based. shares compounds with S1P4 antag. inhibition, % at 4.98 µM. cell-based S1P1 antagonist counterscreen, inhibition. 520 compounds, 37% hits; in the data active means inhibition above about 40%;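 further: receptor stimulated with S1P near its EC80; 0% = agonist stimulated wells and 100% = vehicle only wells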
# Target sequence (P21453 whole entry, looked up): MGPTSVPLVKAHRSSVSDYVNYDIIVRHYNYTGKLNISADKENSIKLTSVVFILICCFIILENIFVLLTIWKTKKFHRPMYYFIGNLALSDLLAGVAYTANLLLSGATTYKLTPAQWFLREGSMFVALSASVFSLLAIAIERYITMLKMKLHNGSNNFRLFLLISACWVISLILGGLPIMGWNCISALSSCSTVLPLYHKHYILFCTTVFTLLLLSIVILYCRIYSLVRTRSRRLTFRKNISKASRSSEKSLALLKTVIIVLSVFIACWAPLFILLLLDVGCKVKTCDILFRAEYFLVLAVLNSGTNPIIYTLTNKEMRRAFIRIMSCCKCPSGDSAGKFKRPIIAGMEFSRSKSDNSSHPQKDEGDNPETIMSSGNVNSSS
# * = called active by the depositor; · = no result shown.
SMILES,CHOP inh,S1P4 antag,S1P4 ag,Hsp70 act,S1P4 antag conf,S1P1 antag
O=C(/C=C/c1ccccc1)NC1CCCc2ccccc21 (stereo unspecified),-5.0,53.7*,-0.6,0.0,53.6*,-20.8
CCn1c(=NC(=O)c2ccc(S(=O)(=O)N3CCOCC3)cc2)sc2cccc(OC)c21,83.2*,2.0,-1.6,-0.1,·,·
Oc1ccccc1C1CC(c2cccs2)=NC(c2ccc(Cl)cc2)N1 (stereo unspecified),68.0,46.4*,-0.3,0.0,21.1,12.2
Cc1cc(NC(=O)c2cc(Cl)ccc2Cl)no1,14.0,0.1,-2.0,-0.5,·,·
COc1cc(C(=O)NCC(=O)N/N=C/c2c(C)[nH]c3ccccc23)cc(OC)c1OC,-24.6,-12.1,1.0,·,·,·
N/C(=N\OC(=O)c1cc(-c2ccccc2)nc2ccccc12)c1ccccn1,74.1*,-19.0,3.0,0.1,·,·
S=c1sc2c(Cl)ncnc2n1-c1ccccc1,-23.6,31.9*,-1.0,-0.3,121.0*,86.2*
CCOc1cc(C#N)c(NC(=O)Cn2nnc3ccccc32)cc1OCC,-8.6,-11.3,5.1,0.1,·,·
Cc1ccccc1-c1cc2c(nn1)-c1ccccc1C2=O,12.7,92.5*,-2.2,-0.2,9.8,8.3
CCC(=O)N1CCc2cc(S(=O)(=O)NC(Cc3ccccc3)C(=O)Nc3nccs3)ccc21 (stereo unspecified),5.2,1.8,3.2,-0.1,·,·
O=C(COC(=O)c1ccccc1)NCc1ccco1,5.6,-22.3,0.8,-0.1,·,·
CCOC(=O)C1CCN(c2ncnc3c2[nH]c2cccc(OC)c23)CC1,5.0,56.1*,0.0,0.1,-4.3,26.1
Cc1ccc(NC(=O)c2ccc([N+](=O)[O-])o2)cc1S(=O)(=O)N1CCOCC1,-130.4,67.9*,-2.2,0.0,88.0*,42.2*
CCC(C(=O)O/N=C(\N)c1ccc(C)cc1)c1ccccc1 (stereo unspecified),48.6,-1.0,4.0,0.0,·,·
CC(Sc1ccc(Cl)cc1)C(=O)Nc1ccccc1-c1ccccc1 (stereo unspecified),92.9*,-8.4,0.1,0.1,·,·
C#CCOCCOCCOCCNc1nc(N2CCN(C(=O)[C@H]([C@@H](C)CC)n3cc(CCCN=C(N)N)nn3)CC2)nc(N2CCN(C(=O)[C@H](CCCCN)n3cc(CCCC)nn3)CC2)n1,0.7,-27.6,0.6,-0.1,·,·
Cc1ccc(OCC(=O)N/N=C\c2cn(Cc3ccccc3)c3ccccc23)cc1C,63.8,0.6,0.0,-0.2,·,·
CCC(C)NC(=S)N1CCN(C)CC1 (stereo unspecified),-0.7,-19.4,1.1,-0.1,·,·
CC1CCCCC1NC(=O)Cn1cnc2ccccc2c1=O (stereo unspecified),0.3,-4.7,0.8,0.0,·,·
COc1cccc(CN(Cc2ccco2)C(c2ccc(F)cc2)c2nnnn2C(C)(C)C)c1 (stereo unspecified),47.8,-4.9,0.8,0.0,·,·
COc1cccc(-n2c(SCC(=O)NCCc3ccccc3)nnc2-c2ccoc2C)c1,26.7,-4.4,2.0,0.2,·,·
Oc1ccc2ccccc2c1N=Nc1ccccn1,69.4,49.7*,-3.6,-0.6,77.5*,82.7*
COCCCNC(=O)CCn1c(=O)c2ccccc2n(Cc2cccc([N+](=O)[O-])c2)c1=O,0.4,-13.3,-0.1,0.1,·,·
CC(C)Nc1ncnc2ccc(Br)cc12,78.6*,-0.5,0.1,-0.7,·,·
CCOC(=O)CC(=O)Nc1ccc(Br)cc1C(=O)O,2.2,2.0,-0.4,0.1,·,·
C=CCn1nc([N+](=O)[O-])nc1Sc1cccc2cccnc12,88.3*,-6.7,-0.4,-0.2,·,·
O=C(COC(=O)c1ccc([N+](=O)[O-])o1)Nc1cccc(S(=O)(=O)N2CCCCC2)c1,4.8,6.3,0.4,-0.3,·,·
O=C(O)C1C(C(=O)O)C1(c1ccccc1)c1ccccc1 (stereo unspecified),9.6,-2.5,-0.3,·,·,·
O=C(/C=C/c1ccc(Br)cc1)c1ccco1,-66.7,54.1*,-1.0,-0.1,80.6*,17.6
CCOc1ccc(C(=O)Cc2cc(OC)c(OC)cc2[N+](=O)[O-])cc1,2.1,7.3,-0.7,-0.5,·,·
